The subject of assay [1] is Human papillomavirus type 1a protein E7 (residues 44-93). The assay is described as follows: HPV1a E7 fragment binders on microarrays, primary screen, biochemical, small-molecule microarray, residues 44-93, 635 nm fluorescence (AID 1108).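 Also: E7 fragment applied at 1 µg/mL in TBST for 1 h at 4 C; score combines spot fluorescence with its signal to noise ratio.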 Particulars: small-molecule microarray binding, fluorescence 635 nm; higher = more signal.
Assay [2] is described as follows: modulators of HCV replicon luciferase signal, primary screen, HCV replication inhibitor project, Huh7 cells, luciferase reporter (AID 1109).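 Also: huh7 hepatoma cells harbouring a luciferase neomycin HCV replicon reporter; luciferase luminescence as measure of HCV replicon replication; test concentration not given here.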 To be noted: 48 h, higher = more signal. Background: In antiviral work, replicon cells carry a viral genome segment that copies itself.
Assay [3] concerns the target Left-right determination factor 2 (Homo sapiens) (UniProt O00292). Nature of the assay: LEFTY2 binders on small-molecule microarrays, primary screen, biochemical, small-molecule microarray, 635 nm fluorescence scan (AID 1110). Particulars: LEFTY2 binding, higher = more signal.
Assay [4] deals with Calmodulin-1 (Homo sapiens) (UniProt P0DP23). The assay is described as follows: CALM1 binders on microarrays, EGTA buffer, profiling panel, biochemical, small-molecule microarray, Cy5-labelled CALM1 (AID 1111).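 Also: labelled calmodulin applied in Tris saline Tween buffer holding calcium plus EGTA and DTT.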 Particulars: Cy5-CALM1 binding fluorescence, higher = more signal.
Assay [5] shares this target. Nature of the assay: calcium-bound CALM1 binders on microarrays, profiling panel, artefact control for SMM control-protein annotation, biochemical, small-molecule microarray, Cy5-labelled CALM1, plus calcium (AID 1112).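 Also: score merges spot fluorescence with signal to noise from triplicate slides.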 To be noted: Cy5-CALM1 binding fluorescence, higher = more signal.
Assay [6] is described as follows: small-molecule microarray binders of probe aWnt5a, primary screen, biochemical, biotinylated probe, 635/667 nm fluorescence (AID 1113).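 Also: score merges 667 nm fluorescence intensity with signal-to-noise per printed feature.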 Particulars: higher = more signal.
The nature of assay [7]: small-molecule microarray binders of probe aShh, primary screen, biochemical, biotinylated probe, 635/667 nm fluorescence (AID 1114).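 Also: probe is biotin-labelled aShh protein from a stem cell growth factor screen; measures binding of labelled protein to compounds printed on the slide; score merges feature fluorescence at 667 nm with signal-to-noise.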 Particulars: higher = more signal.
Assay [8] is described as follows: small-molecule microarray binders of probe aNog, primary screen, biochemical, biotinylated probe, 635/667 nm fluorescence (AID 1115).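 Also: probe is biotinylated aNog protein used at 0.15 µg/mL for 1 h at 4 C; z-score combines 667 nm fluorescence of each spot with its signal to noise.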 To be noted: higher = more signal.
Assay [9] has as its target Torsin-1A-interacting protein 1 (Homo sapiens) (UniProt Q5JTV8). Nature of the assay: LAP1 binders from COS7 cell lysate, primary screen, small-molecule microarray, 635/667 nm fluorescence (AID 1116). Particulars: COS7-hLAP1 lysate binding, 635 nm fluorescence, higher = more signal.
In assay [10] the target is Alpha-bungarotoxin (Bungarus multicinctus) (UniProt P60615). The assay is described as follows: alpha-bungarotoxin binders on microarray, profiling panel, artefact control for SMM control protein annotation, biochemical, small-molecule microarray, Alexa647 label, 635/667 nm fluorescence (AID 1117). Particulars: alpha-BTX-A647 binding fluorescence, higher = more signal.
The target of another assay is Albumin (Bos taurus) (UniProt P02769). Nature of the assay: bovine serum albumin binders on microarray, profiling panel, artefact control for SMM control protein annotation, biochemical, small-molecule microarray, Alexa647 label, 635/667 nm fluorescence (AID 1118).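 Also: score merges 667 nm emission intensity and signal-to-noise per printed compound spot.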 Particulars: BSA-A647 binding, fluorescence 635 nm, higher = more signal.
Assay [11] is described as follows: small-molecule microarray binders of probe aXIP, primary screen, biochemical, NeuroSMM set, 635/667 nm fluorescence (AID 1119).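 Also: probe is the protein aXip251-270 applied at 1 µg/mL to compound-printed slides; binding of probe to printed compounds measured as 667 nm fluorescence plus signal to noise.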 Particulars: higher = more signal, called active from +8 up or from −8 down.
A short description of assay [12]: small-molecule binders of probe aNOTCH3, primary screen, biochemical, small-molecule microarray, 635/667 nm fluorescence (AID 1120).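 Also: probe is a biotin-tagged antibody raised against NOTCH3 rather than NOTCH3 protein; score merges spot fluorescence near 667 nm with spot signal to noise.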 To be noted: higher = more signal.
Assay [13] can be described thus: small-molecule binders of probe aNOTCH2, primary screen, biochemical, small-molecule microarray, 635/667 nm fluorescence (AID 1121).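 Also: score merges feature fluorescence read at 667 nm with its signal to noise.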 Particulars: higher = more signal.
Assay [14] deals with Carbonic anhydrase 2 (Homo sapiens) (UniProt P00918). The assay is described as follows: CAII small-molecule binders, profiling panel, biochemical, small-molecule microarray, Alexa647-labelled CAII (AID 1122). To be noted: CAII-A647 binding fluorescence, higher = more signal.
Assay [15] is described as follows: COS7 lysate on small-molecule microarray, probe aHis, 635 nm (AID 1123).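 Also: z-score combines 667nm fluorescence intensity with signal-to-noise per printed compound spot.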 Particulars: COS7 cell lysate, fluorescence, higher = more signal.
A short description of assay [16]: compound binding in COS7 lysate, probe aLAP1, primary screen, cell lysate, small-molecule microarray (AID 1124).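 Also: lysate comes from COS7 cells expressing LAP1 and is applied at 0.3 µg/mL; score merges spot fluorescence near 667 nm with signal-to-noise over triplicate slides.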 To be noted: probe aLAP1, fluorescence, higher = more signal.
For another assay, the system named is Sam68 (KHDRBS1). Nature of the assay: Sam68 small-molecule binders, primary screen, biochemical, small-molecule microarray, 635 nm fluorescence (AID 1125).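 Also: score merges 667 nm channel intensity with signal to noise over triplicate slides.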 To be noted: small-molecule microarray binding, higher = more signal.
In assay [17] the test system is Chordin-like protein 2 (CHRDL2). The assay is described as follows: CHRDL2 small-molecule binders, primary screen, biochemical, small-molecule microarray, 635 nm fluorescence (AID 1126).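 Also: printed compound slides probed with Chrdl2 protein at 4 µg/mL for 1 h at 4 C; score merges 667 nm emission intensity with signal to noise over three replicate slides.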 Particulars: small-molecule microarray binding, fluorescence 635 nm; higher = more signal.
The target in assay [18] is Concanavalin-A (Canavalia ensiformis) (UniProt P02866). The assay is described as follows: ConA small-molecule binders, primary screen, artefact control for SMM control protein annotation, biochemical, small-molecule microarray, Alexa647 label, 635 nm (AID 1127).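 Also: z combines 667 nm emission intensity with signal-to-noise across three replicate slides.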 Particulars: ConA-A647 binding fluorescence, higher = more signal.

Structures are written as SMILES. Activity calls are given as the source filed them.

Sequence of Albumin (Bos taurus) (P02769 whole entry, looked up): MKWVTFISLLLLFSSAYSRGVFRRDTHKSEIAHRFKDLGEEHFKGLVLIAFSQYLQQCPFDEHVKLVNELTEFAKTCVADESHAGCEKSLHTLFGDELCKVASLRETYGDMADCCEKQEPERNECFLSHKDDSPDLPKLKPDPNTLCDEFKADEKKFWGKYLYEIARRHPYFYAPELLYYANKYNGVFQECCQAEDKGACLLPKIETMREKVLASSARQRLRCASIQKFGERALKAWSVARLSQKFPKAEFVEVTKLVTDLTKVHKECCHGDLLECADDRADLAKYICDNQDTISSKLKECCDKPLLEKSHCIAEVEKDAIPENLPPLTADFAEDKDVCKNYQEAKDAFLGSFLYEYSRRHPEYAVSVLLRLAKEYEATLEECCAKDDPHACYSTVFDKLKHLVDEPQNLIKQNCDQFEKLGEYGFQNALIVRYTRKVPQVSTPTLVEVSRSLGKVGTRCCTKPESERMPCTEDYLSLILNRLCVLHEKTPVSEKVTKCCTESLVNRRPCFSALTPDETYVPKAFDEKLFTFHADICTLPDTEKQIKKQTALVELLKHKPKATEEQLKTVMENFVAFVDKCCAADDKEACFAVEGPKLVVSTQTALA
Sequence of Torsin-1A-interacting protein 1 (Homo sapiens) (Q5JTV8 whole entry, looked up): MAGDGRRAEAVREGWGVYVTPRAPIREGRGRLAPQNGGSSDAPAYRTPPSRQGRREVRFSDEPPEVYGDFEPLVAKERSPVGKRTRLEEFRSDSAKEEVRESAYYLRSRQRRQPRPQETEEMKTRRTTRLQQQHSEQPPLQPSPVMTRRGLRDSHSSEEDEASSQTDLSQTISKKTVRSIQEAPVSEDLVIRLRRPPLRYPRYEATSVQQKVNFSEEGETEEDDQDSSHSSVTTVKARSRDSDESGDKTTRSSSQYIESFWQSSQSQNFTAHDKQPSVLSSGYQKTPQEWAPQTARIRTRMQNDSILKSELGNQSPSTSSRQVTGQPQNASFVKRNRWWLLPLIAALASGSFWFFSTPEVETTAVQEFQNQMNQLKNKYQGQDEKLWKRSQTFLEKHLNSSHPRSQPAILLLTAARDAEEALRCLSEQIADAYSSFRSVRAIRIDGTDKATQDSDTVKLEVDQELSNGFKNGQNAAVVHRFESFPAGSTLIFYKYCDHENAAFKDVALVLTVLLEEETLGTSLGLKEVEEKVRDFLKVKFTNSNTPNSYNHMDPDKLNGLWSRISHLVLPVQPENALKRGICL
Sequence of Left-right determination factor 2 (Homo sapiens) (O00292 whole entry, looked up): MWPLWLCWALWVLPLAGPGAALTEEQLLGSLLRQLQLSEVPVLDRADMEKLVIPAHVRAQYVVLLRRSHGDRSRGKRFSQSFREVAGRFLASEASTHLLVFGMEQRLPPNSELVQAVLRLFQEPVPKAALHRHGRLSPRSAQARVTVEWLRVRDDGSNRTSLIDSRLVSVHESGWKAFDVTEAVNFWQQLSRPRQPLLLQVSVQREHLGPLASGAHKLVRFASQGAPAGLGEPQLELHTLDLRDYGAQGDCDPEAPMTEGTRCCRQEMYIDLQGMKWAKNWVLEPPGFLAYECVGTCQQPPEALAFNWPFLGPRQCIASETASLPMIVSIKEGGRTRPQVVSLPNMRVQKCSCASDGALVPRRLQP
Sequence of Concanavalin-A (Canavalia ensiformis) (P02866 whole entry, looked up): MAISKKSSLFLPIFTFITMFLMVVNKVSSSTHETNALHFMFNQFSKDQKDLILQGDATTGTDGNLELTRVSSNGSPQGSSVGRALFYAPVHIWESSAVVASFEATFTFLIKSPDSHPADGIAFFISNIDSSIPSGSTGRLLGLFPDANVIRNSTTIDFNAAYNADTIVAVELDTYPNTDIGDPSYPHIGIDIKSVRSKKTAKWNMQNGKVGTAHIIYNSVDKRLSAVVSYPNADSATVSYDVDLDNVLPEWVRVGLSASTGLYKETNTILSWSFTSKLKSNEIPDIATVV
Sequence of Alpha-bungarotoxin (Bungarus multicinctus) (P60615 whole entry, looked up): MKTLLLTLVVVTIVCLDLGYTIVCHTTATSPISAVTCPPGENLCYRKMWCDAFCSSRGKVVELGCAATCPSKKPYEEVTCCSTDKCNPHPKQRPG

With `COC(=O)[C@@]1(Cc2ccccc2)[C@H]2c3cc(C(=O)N4CCCC4)n(CCO)c3C[C@H]2CN1C(=O)c1ccccc1`, the composite z-score in assay [1] worked out at 0.34; in [3] it was 0.167; in assay [4] it was 2.71; in assay [5], 1.07; in assay [6], 0.853; in assay [7], 0.436. Also, the composite z-score in assay [8] came to 0.922; in assay [9], 3.95; in assay [10], 1.48; with Albumin (Bos taurus), 1.03; in assay [12] it was 1.37; in assay [13], 0.853. Moreover, the composite z-score turned out to be 0.841 in assay [14]; 2.35 in assay [15]; 1.41 in [16]; 1 in the assay with Sam68 (KHDRBS1); 0.443 in [17]; 0.886 in assay [18]. Further, the z-score in [2] is -1.02. In addition, the composite Z-score in [11] was 1.61 (inactive).
With `C=CCC(OC(C)=O)[C@@H]1[C@@H](N(Cc2cc3ccccc3o2)C(=O)Cc2ccc(OC)cc2)c2cc(OCCCO)ccc2N1C(=O)c1ccc(-c2ccccc2)cc1` (stereo not given in full), the composite z-score in assay [1] is 0.0962; in assay [3], -0.214; in assay [4], -0.365; in assay [5] it was 0.468; in assay [6], -0.0767; in [7] it was -0.147. The composite z-score is -0.23 in assay [8]; -0.113 in assay [9]; 0.0856 in assay [10]; 0.0023 with Albumin (Bos taurus); 0.111 in assay [12]; 0.0098 in [13]. In addition, the composite z-score is -0.137 in [14]; -0.338 in assay [15]; -0.0843 in assay [16]; -0.494 in the assay with Sam68 (KHDRBS1); 0.224 in assay [17]; -1.15 in [18]. In [2], this molecule registered a z-score of -0.71. Also, in assay [11], the composite Z-score was -0.287 (inactive).
In the case of `C=C(COC)/C(=C/C[C@@H](OC(=O)c1ccncc1)c1cccc(OCCO)c1)c1cc(C(=O)OC)ccc1OC`, the composite z-score in assay [1] was 0.755; in assay [3], 0.872; in [4], -0.134; in assay [5], -0.698; in [6], 0.115; in assay [7], 0.0048. Further, the composite z-score was -0.483 in assay [8]; 0.567 in [9]; 0.243 in assay [10]; -0.431 with Albumin (Bos taurus); 0.0297 in [12]; -0.147 in assay [13]. The composite z-score is 0.646 in assay [14]; -0.0596 in assay [15]; 0.996 in assay [16]; 1.24 in the assay on Sam68 (KHDRBS1); 0.699 in [17]; 0.206 in assay [18]. Moreover, the z-score in assay [2] is -4.4. Also, in assay [11], the composite Z-score is 0.135 (inactive).
Turning to `Cc1ccc(F)cc1S(=O)(=O)N[C@@H]1CCN(C(=O)c2ccc(OC(C)C)cc2)C1`, the composite z-score was 0.801 in assay [1]; 1.08 in [3]; 0.237 in assay [4]; -0.603 in assay [5]; -0.032 in [6]; 0.0121 in [7]. Also, the composite z-score was -0.425 in [8]; 0.521 in [9]; 0.247 in [10]; 0.0765 with Albumin (Bos taurus); 0.116 in [12]; -0.184 in assay [13]. For the same molecule, the composite z-score is -0.0494 in assay [14]; 0.644 in assay [15]; 0.194 in assay [16]; 1.13 in the assay on Sam68 (KHDRBS1); 0.686 in assay [17]; 0.0897 in assay [18]. Besides, in assay [2], the z-score was -0.0287. Moreover, in [11], the composite Z-score is -0.107 (inactive).
For `O=c1c2ccc(Br)cc2nc(-c2ccccc2)n1Cc1cccc(O)c1`, the composite z-score in assay [1] was -0.128; in assay [3], 0.194; in assay [4], 2.32; in assay [5] it was 0.756; in [6], 0.0438; in assay [7], -0.305. Further, the composite z-score in [8] was -0.218; in [9], 2.51; in [10] it was 1.8; with Albumin (Bos taurus) it was 0.757; in [12] it was 0.103; in assay [13] it was 0.138. The composite z-score in assay [14] was 0.711; in assay [15], 1.46; in assay [16], 1.3; with Sam68 (KHDRBS1) it was 0.772; in [17], 0.182; in assay [18], 0.988. In assay [2], this molecule had a z-score of -0.153. For the same molecule, the composite Z-score in [11] was 0.906 (inactive).
